# PLK1 inh: blocks human PLK1 kinase activity; inhibition, % at 10 µM; recombinant PLK1 kinase, TR-FRET peptide phosphorylation; P53350; AID 619; hit rate 0.53% among 97,000;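 active = inhibition of 50% or more in the single-concentration screen; inactive = inhibition below 50%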;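 also: 0% = DMSO max control and 100% = H-89 dihydrochloride min control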
# PLK1 PBD inh: blocks phosphopeptide binding to human Plk1 polo box domain. P53350. Plk1 PBD phosphopeptide binding, fluorescence polarization. inhibition, %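 (tested at about 20 µM)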. hit rate 0.13% among 97,000. AID 693; in the data active = inhibition above about 34%, passing the limit was not always enough
# PTK2B oligo ant: antagonists of human Pyk2 oligomerization; Q293 cells, Pyk2 FERM NanoBiT luminescence; hits give low values; hit rate 0.83% among 99,000; z-score (the deposit names both 25 µM and 10 µM);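 active = Z-score of -3 or lower, scaled per plate to the spread of control and sample wells; inactive = z-score above -3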;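 also: negative z-score means lost luminescence so less FERM oligomerization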
# Cav3 T inh: blocks human Cav3.2 T-type calcium channel. hit rate 4% among 100,000. B-score at 10 µM. O95180. Cav3.2-expressing cells, Fluo-4 calcium fluorescence FDSS; hits give low values. AID 449739;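 active = single-dose well whose peak fluorescence ratio is a statistical outlier from its plate by either plate-standardised score or position-corrected B-score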
# sdo1 growth: restores growth of sdo1-depleted yeast | z-score at 10 µM | hit rate 0.21% among 140,000 | AID 817 | S. cerevisiae sdo1-depleted JHY4D growth rescue, OD600 30 h; hits give high values; pdr5 snq2 efflux-pump mutant strain;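 active = z-score above 3 at both the 24 hr and the 30 hr optical density reads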;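 also: z-score against mean and SD of all compound wells on the same plate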
# DAT uptake mod: human DAT dopamine uptake with cocaine, either direction | LLC-PK1 hDAT cells, [14C]-dopamine uptake with cocaine IC80; actives deviate in either direction | B-score at 10 µM | hit rate 1.3% among 110,000;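 active = Z score or B-score, a plate-position-corrected score, falls beyond the plate's 99.7% confidence bounds, in either direction; inactive = both scores lie inside the 99.7% bounds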;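 also: scored against the spread of the other compound wells on the same plate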
# Target sequence (Q01959 whole entry, looked up): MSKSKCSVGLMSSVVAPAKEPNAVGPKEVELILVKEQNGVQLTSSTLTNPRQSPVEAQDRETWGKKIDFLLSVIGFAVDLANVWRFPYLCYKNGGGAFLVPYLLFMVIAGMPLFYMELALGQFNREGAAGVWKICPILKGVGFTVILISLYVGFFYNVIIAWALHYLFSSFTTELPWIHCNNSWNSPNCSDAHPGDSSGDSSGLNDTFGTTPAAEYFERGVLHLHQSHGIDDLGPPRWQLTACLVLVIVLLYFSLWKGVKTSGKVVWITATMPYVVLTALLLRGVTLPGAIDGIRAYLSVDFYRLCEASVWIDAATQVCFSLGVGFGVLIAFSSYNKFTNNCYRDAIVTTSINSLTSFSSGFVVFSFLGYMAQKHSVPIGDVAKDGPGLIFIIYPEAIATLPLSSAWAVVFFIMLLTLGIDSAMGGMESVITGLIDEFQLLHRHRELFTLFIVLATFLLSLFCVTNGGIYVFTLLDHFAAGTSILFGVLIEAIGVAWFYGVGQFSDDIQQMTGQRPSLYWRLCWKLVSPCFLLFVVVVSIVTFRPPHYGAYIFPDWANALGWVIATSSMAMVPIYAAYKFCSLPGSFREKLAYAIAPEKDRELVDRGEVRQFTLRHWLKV
# SDO1 rescue DR: confirmation of growth rescue in SDO1-depleted yeast, bone marrow failure. shares compounds with sdo1 growth. AID 949. S. cerevisiae JHY4D (SDO1-depleted) growth rescue, OD600, 30 h; hits give high values; efflux-deficient strain, SNQ2 and PDR5 mutated. hit rate 44% among 440. OD recovery (concentration not given with the values);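 active = yeast growth recovered at 30 hours, either rising with dose fitted slope above 0.001 or with average optical density gain above 0.07, some results past the limit were not filed as active; inactive = growth falling with dose or no effect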;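 also: gain in OD600 from 0 h to 30 h averaged across all seven doses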
# An asterisk follows results filed as active; i = inactive; x = no result shown. Sampled rows, rich in hits. Any-hit rate of the full collection: about 4.7%.
SMILES,PLK1 inh,PLK1 PBD inh,PTK2B oligo ant,Cav3 T inh,sdo1 growth,DAT uptake mod,SDO1 rescue DR
COc1ccc(-n2cnnc2SCc2cnc(-c3ccccc3)s2)cc1,-1.5,3.9,-0.55,0.75,3.06*,0.872,0.0823
CC(C)(C)c1ccc(C(=O)N2CCC(=O)N(C(CO)Cc3ccccc3)CC2)cc1 (stereo not given),x,x,x,0.0339,0.61,0.0207,x
Cc1nc(Nc2ccc(S(N)(=O)=O)cc2)oc1C,-15.6,1.6,1.26,-0.126,6.49*,0.467,0.0499
CCOC(=O)c1cccc(NC(=O)CSc2nnc(COc3ccccc3C)o2)c1,-0.5,-14.1,-1.23,0.872,1.25,-0.117,0.054
COc1cc(OC)c(-c2c3cc(O)c(=O)cc-3oc3cc(O)c(O)cc23)cc1OC,x,x,x,x,3.77*,x,-0.0253
COc1ccc(/C=N\NC(=O)COc2ccc(Cl)cc2Cl)c(C(=O)O)c1OC,x,x,x,x,2.5,x,0.0423
Cc1nc(CS(=O)(=O)c2ccccc2)cc(N2CCOCC2)n1,-3.8,10.4,0.47,-0.361,12*,-1.12,0.0688*
N#CCCN(C(=O)CSc1ccc2c(c1)OCCO2)c1ccccc1,x,x,-0.87,x,-0.46,0.582,x
CCOC(=O)C1CCN(C(=O)CN(c2ccc(OC)cc2)S(=O)(=O)c2c(C)noc2C)CC1,-23.2,13.5,x,1.86,-1.18,0.254,x
CC(=O)c1ccc(NC(=O)c2ccc(COc3ccccc3[N+](=O)[O-])o2)cc1,x,x,x,x,1.89,x,0.0965*
COc1cc(CNCc2ccccn2)ccc1OCc1cccc(Cl)c1,-15.6,2.3,-0.11,-0.558,7.74*,1.51,0.072*
FC(F)(F)c1cnc(NNC(=S)Nc2ccc(Cl)cc2)c(Cl)c1,x,x,x,x,-0.6,x,x
Cn1cc(CNC(=O)/C=C/c2ccc(Cl)cc2)cn1,x,x,x,x,0.17,x,x
O=C(Nc1ccccc1)C1CC(=O)N(C2CCCCC2)C1 (stereo not given),-4.2,-12.7,0.51,0.0704,4.1*,1.1,0.0533
Cc1ccc(C)c(Cn2nnc3c(=O)[nH]c(C4CCCN(C(=O)C5CCC5)C4)nc32)c1 (stereo not given),15.4,-11.6,-0.13,-0.832,-0.02,1.89,x
O=C1C2C3C=CC(C3)C2C(=O)N1/N=C/c1ccc(-c2ccccc2[N+](=O)[O-])o1 (stereo not given),x,x,x,x,-0.86,x,x
N#Cc1c(C(F)(F)F)cc(-c2ccccc2)nc1SCC(=O)Nc1sc2c(c1C#N)CCC2,-13.6,17.8,0.52,-2.24,1.54,-0.232,0.0934*
CNS(=O)(=O)c1ccc(NCC2COc3ccccc3O2)c([N+](=O)[O-])c1 (stereo not given),x,x,x,x,0.53,x,x
O=c1[nH]c(CSc2nc(-c3ccc(F)cc3)cs2)nc2ccccc12,x,x,1.12,x,-0.53,x,x
CCOC(=O)/C=C1\SCC(=O)N1CC(=O)NC12CC3CC(CC(C3)C1)C2,-11.1,0.4,-0.93,0.448,14*,-0.128,0.0837*
O=C(O)CCC(=O)Nc1ccc(Sc2ccc([N+](=O)[O-])cc2)cc1,x,x,x,x,0.67,x,x
CCOC(=O)/C(=C\C=C\c1ccccc1)NC(=O)c1ccccc1,x,x,-1.46,x,1.2,x,x
COc1ccccc1NC(=S)N1CCN(c2ccccn2)CC1,x,x,x,x,1.04,x,x
CCCC(=O)NC(c1ccc(OC)c(OC)c1)c1c(O)ccc2ccccc12 (stereo not given),-10.6,-15.1,-1.49,0.12,0.87,0.635,x
COC(=O)C(C)N(C(=O)c1cccc(Cl)c1)c1c(C)cccc1C (stereo not given),-3.4,-9.2,-0.59,-2.45,5.56*,-0.395,0.0558
SMILES,PLK1 inh,PLK1 PBD inh,PTK2B oligo ant,Cav3 T inh,sdo1 growth,DAT uptake mod,SDO1 rescue DR
CC1CCCN(S(=O)(=O)c2ccc(S(=O)(=O)N3CCC4(CC3)OCCO4)cc2)C1 (stereo not given),x,x,x,x,0.23,x,x
CCN1C(=O)N[C@@H](CCc2ccccc2)[C@@H](C(=O)OC)[C@H]1C,x,x,x,-2.55,x,-0.0304,x
CC(C)C1(C(C)C)OC(=O)c2ccccc21,x,x,x,x,3.04*,x,0.0685
Brc1cccc(OCCCCN2CCCCC2)c1,x,x,x,x,-1.32,x,x
O=C(O)c1cnc(-c2ccccc2)nc1Sc1ccccc1,-18.9,25.3,0.12,-3.17,-0.33,-0.144,x
CC(=O)C1C(c2ccc(F)cc2)C2C(C)=NN=C2CC1(C)O (stereo not given),x,x,x,x,9.66*,x,0.0723*
Cc1cc(NC(=O)c2noc3c2CCc2ccccc2-3)n(-c2ccccc2)n1,x,x,x,1.05,9.63*,-1.7,0.0829*
COc1ccc(NS(=O)(=O)c2ccc(N3CCCC3)c(NC(=S)Nc3cccc(S(=O)(=O)N(C)C)c3)c2)cc1,x,x,x,x,0.14,x,x
COc1cccc(C(=O)Nc2ccc(NC(=O)C3CC3)cn2)c1,-7.0,-13.6,-0.1,1.04,2.36,-0.992,0.0837*
COc1ccc(NCc2nnc(SCc3ccc(Cl)cc3)n2-c2ccccc2)cc1,x,x,x,x,-1.61,x,x
CCOC(=O)c1ccc(NC(=S)Nc2ccccc2N)cc1,x,x,x,0.808,x,1.35,x
O=C(NC(c1ccccc1)c1ccccc1)c1cccc(S(=O)(=O)NCc2ccccc2)c1,x,x,x,x,0.2,x,x
COc1ccc(-c2nc3nc(C)cc(C)n3n2)cc1,-20.5,-1.9,0.26,-0.327,12.6*,-0.352,0.063
COC(=O)c1ccc(OC(C)C(=O)c2ccc(C)cc2)cc1 (stereo not given),x,x,x,x,1.84,x,x
CC1CC(C)CN(C(=O)CCNS(=O)(=O)c2cccs2)C1 (stereo not given),x,x,0.56,x,1.17,x,x
CSc1nnc(C)c(=O)n1COC(=O)c1ccc(S(=O)(=O)N(C)C)cc1,x,x,x,x,0.85,x,x
COc1cc(/C=N/NC(=O)CN2CCCCC2)ccc1OCc1ccccc1,x,x,x,x,-0.04,x,x
CCNC(=O)CCCOc1ccc(Cl)cc1Cl,-15.6,-25.9,0.36,0.159,0.57,0.273,x
C/C(=N\NC(=O)c1cccs1)C(C)(C)C,x,x,x,x,0.81,x,x
O=C(/C=C/c1ccccc1[N+](=O)[O-])NCc1cccnc1,x,x,x,x,0.8,x,x
Cc1cccc(NC(=O)COC(=O)CNC(=O)C2CCCCC2)c1,-1.8,-24.5,0.42,-0.775,5.72*,-0.687,0.0673
COc1cccc(NC(=O)C(NCC2CCCCC2)c2ccccc2)c1 (stereo not given),-3.4,-9.9,0.04,0.394,0.2,1.82,x
COc1ccc(S(=O)(=O)N2CCCC(C(=O)O)C2)cc1 (stereo not given),2.8,3.1,0.38,x,2.1,x,0.0457
Cc1[nH]c2ccccc2c1C(=O)CN1CCN(C2CCCCC2)CC1,-9.2,13.0,x,1.94,9.08*,-0.0929,0.0448
COc1ccc(OC)c(NC(=S)NCCN2CCOCC2)c1,x,x,x,x,3.88*,x,0.037
Brc1ccc(NC2=Nc3ccccc3CC2)cc1,-0.6,-10.2,-0.1,-3.31,13.3*,-1.25,0.0751*
Nc1nc(NC(=O)c2ccco2)nn1-c1ccccc1,x,x,0.22,0.765,3.12*,-0.635,0.0484
CC1CC(C)CN(CCOc2cccc(Cl)c2Cl)C1 (stereo not given),x,x,x,x,-0.44,x,x
Cc1cc2c(c(=O)n1Cc1cccnc1)C(c1ccccc1)C(C#N)=C(N)O2 (stereo not given),-3.9,-3.6,-0.36,1.25,5.76*,1.54,0.0673

# Screening results (PubChem BioAssay)
